Screening data from PubChem BioAssay.
Rows were chosen to be rich in hits. Some 2.3% of all compounds tested hit in one or more screens of this group.
M1 ag parental – M1 agonist counterscreen hit in parental CHO-K1 cells | Fluo-8 calcium fluorescence; scaled to maximal ATP response, vehicle zero | AID 602248 | activation, % at 3 µM | actives 0.48% (n = 360,000); in the data active means activation above about 15%;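 further: untransfected CHO-K1 host cells lacking M1 receptor as counterscreen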
CHRM1 agonist – agonists of human M1 muscarinic receptor | P11229 | CHO-K1 hM1, Fluo-8 calcium fluorescence, agonist mode; 0% DMSO, 100% acetylcholine EC100 | activation, % at 3 µM | actives 0.33% (n = 360,000) | AID 588814;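 active means activation above the run's mean compound activation plus 3 SD, cut at about 16% in these data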;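 further: peak over basal fluorescence ratio within a 140 s kinetic read after compound addition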
Target sequence (P11229 whole entry, looked up): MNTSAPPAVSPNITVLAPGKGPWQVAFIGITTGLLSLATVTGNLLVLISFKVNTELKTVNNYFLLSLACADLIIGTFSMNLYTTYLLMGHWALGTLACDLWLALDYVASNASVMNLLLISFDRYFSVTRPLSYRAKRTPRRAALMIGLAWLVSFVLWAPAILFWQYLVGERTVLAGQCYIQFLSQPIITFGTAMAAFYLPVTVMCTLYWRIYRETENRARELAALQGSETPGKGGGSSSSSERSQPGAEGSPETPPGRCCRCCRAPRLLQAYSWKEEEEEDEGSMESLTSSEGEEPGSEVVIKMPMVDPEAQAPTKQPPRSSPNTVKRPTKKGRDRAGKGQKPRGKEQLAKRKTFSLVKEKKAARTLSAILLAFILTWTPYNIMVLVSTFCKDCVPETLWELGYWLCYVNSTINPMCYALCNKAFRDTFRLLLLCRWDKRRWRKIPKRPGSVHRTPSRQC
CHO-K1 Ca antag – counter-screen for M1 antagonists: effect in parental CHO-K1 cells; ATP-induced calcium, Fluo-8 fluorescence; inhibition, % at 3 µM; actives 0.6% (n = 360,000);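 active means inhibition above a per-plate cutoff, the plate's mean sample inhibition plus 3 SD, cut at about 24% in these data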;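 further: 0% = DMSO plus EC80 ATP and 100% = DMSO alone without ATP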
CHRM1 PAM – potentiates human M1 receptor response to acetylcholine | P11229 | CHO-K1 hM1, Fluo-8 calcium fluorescence, ACh EC20; 0% = ACh EC20, 100% = maximal ACh | activation, % at 3 µM | actives 0.088% (n = 360,000) | AID 588819; in the data active means activation above about 19%, passing the limit was not always enough
CHRM1 antagonist – blocks human M1 muscarinic receptor | P11229 | CHO-K1 hM1, Fluo-8 calcium fluorescence, ACh EC80 antagonist | inhibition, % at 3 µM | actives 1.3% (n = 360,000) | AID 588852;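 active means percent inhibition above its own plate's cutoff, namely the mean of that plate's compound wells plus 3 SD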;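 further: peak over basal fluorescence ratio during 140 s after agonist addition; 0% = ACh EC80 plus DMSO and 100% = DMSO alone without agonist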
CHO-K1 Ca PAM – nonselective activator or artifact in parental CHO-K1 calcium assay. ATP EC20, Fluo-8 calcium fluorescence; 0% at ATP EC20, 100% at ATP max. activation, % at 3 µM. actives 0.02% (n = 360,000). AID 602247;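 active means activation above the run cutoff, the mean activation of all test compounds plus 3 SD, cut at about 40% in these data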;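 further: peak over basal fluorescence ratio in a 140 s read after ATP addition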
Starred values were filed as active, the others as inactive.

SMILES	M1 ag parental	CHRM1 agonist	CHO-K1 Ca antag	CHRM1 PAM	CHRM1 antagonist	CHO-K1 Ca PAM
CC(C)(C)NS(=O)(=O)c1cc(C(=O)Nc2sccc2C#N)ccc1Cl	23.4*	-0.2	2.5	-5.2	11.5	2.7
CC1CCCCC1NC(=O)COC(=O)CNC(=O)c1cccc(F)c1 (configuration not stated)	0.3	-1.6	0.4	8.7	-5.1	1.7
CC1(C(=O)NS(=O)(=O)c2cccc(C#N)c2)CCN1C(=O)c1ccco1 (configuration not stated)	-0.3	-1.2	6.1	-5.3	23.2	27.6
CCN(CC)C(CNC(=O)c1cc(=O)[nH]c2ccccc12)c1ccccc1Cl (configuration not stated)	1.8	-10.7	-20.8	-30.2	55.5*	18.7
Cn1c(SCC(=O)Nc2ccc3nc(SCC(=O)N4CCCC4)sc3c2)nnc1-c1ccc(N)cc1	-0.6	-6.3	31.5*	-7.0	12.0	-6.7
COc1ccc(CN2C(=O)C(CC(=O)NC3CCCC3)CC(C(=O)N3CCOCC3)=C2C)cc1 (configuration not stated)	-0.2	-5.8	23.8*	-2.0	10.2	-5.2
O=S(=O)(c1ccc(Cl)cc1)N1CCN(C(=S)Nc2ccccc2F)CC1	17.1*	0.6	-3.8	8.0	3.2	8.4
COc1cnc(-c2ccccn2)nc1Oc1ccc(Cl)cc1	0.1	-1.7	24.4*	9.4	-4.9	-6.5
Cc1ccn2c(=O)c(NC(=O)c3cccs3)c(C)nc2c1	3.2	3.4	-6.0	28.9*	-26.6	5.4
COc1ccccc1S(=O)(=O)N(C)C[C@@H]1Oc2cc(C#CCC(C)C)ccc2S(=O)(=O)N([C@H](C)CO)C[C@@H]1C	0.0	-2.5	33.7*	1.5	-3.4	-11.3
O=C(NNC(=O)c1cc(-c2cccnc2)nc2ccccc12)Nc1ccc(Cl)cc1	14.5	2.9	29.0*	-18.3	62.5*	-15.7
CC1(C)c2ssc(=S)c2-c2ccccc2N1C(=O)CSC1=NCCS1	-0.2	-3.5	-12.2	-12.2	12.1	10.8
CC1(C(=O)NS(=O)(=O)c2cccc(F)c2)CCN1C(=O)CC1CCCC1 (configuration not stated)	-0.2	-3.0	-0.3	-0.5	-5.7	-3.1
CCC(C)(O)c1[nH]c2ccc(C(=O)OC)cc2c1C (configuration not stated)	-0.4	-1.7	-4.2	15.2	-13.5	-10.5
COc1cc(CNC23CC4CC(CC(C4)C2)C3)ccc1OCc1ccccc1	2.7	-7.9	-0.4	-15.1	0.5	15.3
N=c1c2c3c(sc2nc2n1CCCCC2)CCCCC3	2.8	-4.5	-13.2	-21.4	92.2*	8.4
O=C(Nc1nnc(SCC(=O)N2CCCCC2)s1)c1c(F)cccc1F	0.3	4.2	-23.3	28.3*	-26.6	-4.6
COCCn1c(CN2CCN(c3ccccc3)CC2)nc2c1c(=O)n(C)c(=O)n2C	-0.1	-4.8	-8.7	-13.0	32.9*	-0.4
C=CC(C)(C)c1cc2cc3ccoc3cc2oc1=O	0.4	-5.9	-0.5	-3.5	-2.3	-19.4
CC(C)Cc1ccc(-c2cc3nc(NCCc4ccc(S(N)(=O)=O)cc4)ccn3n2)cc1	1.0	3.6	3.5	1.1	8.4	1.0
O=C(O)CN=C(NS(=O)(=O)c1ccccc1)c1ccccc1	0.2	0.9	-5.3	6.0	-0.7	4.3
CC(C)c1ccc(C2c3[nH]c4ccccc4c3C[C@H]3C(=O)N(c4ccccc4C(=O)N4CCC[C@H]4C(=O)O)C(=O)N23)cc1 (some centres not stated)	0.0	-4.0	25.1*	0.6	-5.7	-16.8
C[C@H](CO)N1C[C@H](C)[C@@H](CN(C)S(=O)(=O)c2ccccc2)OCc2cn(nn2)CCCC1=O	4.0	-7.9	15.5	-13.4	24.4*	5.5
CC(=O)Nc1cccc(C(=O)OCC(=O)NC2CCCCCCC2)c1	15.1*	0.7	-13.8	-3.8	4.7	-10.3
Brc1ccc(CN2CCCCCC2)cc1	0.3	-7.2	9.0	12.2	-15.2	-4.5
SMILES	M1 ag parental	CHRM1 agonist	CHO-K1 Ca antag	CHRM1 PAM	CHRM1 antagonist	CHO-K1 Ca PAM
COc1cccc(-c2noc(-c3ccc(Br)o3)n2)c1	0.3	-5.1	-11.6	-1.1	2.1	-13.6
COCCCNc1ccn2nc(-c3ccccc3)cc2n1	0.6	-1.7	-0.9	5.0	-17.4	2.1
CN1CCN(c2ccc(NC(=S)NC(=O)c3cccc4ccccc34)cc2)CC1	3.6	-3.0	-11.9	-22.2	45.2*	6.8
CCOC(=O)c1sc(NC(=O)C2CCC2)cc1C	-0.5	-7.0	26.4*	5.4	2.5	-9.5
CCN(CC)CCNC(=O)c1ccc(NC(=O)c2cccc(S(=O)(=O)N3c4ccccc4CC3C)c2)cc1 (configuration not stated)	-0.3	-5.5	12.8	-22.7	100.3*	-26.1
COc1ccc(NC(=O)N2c3ccc(OC)cc3C(C)=CC2(C)C)cc1	0.2	-6.2	25.5*	3.0	1.8	6.7
Cc1cc(C)nc(SCC(=O)OCC(=O)Nc2ccccc2)n1	0.5	-0.2	-4.0	11.5	-16.9	10.2
COc1ncnc2c1ncn2CCCN1CCN(Cc2cccc3ccccc23)CC1	1.7	-4.9	-10.7	-7.0	-1.8	25.3
CCn1c(CNc2ccc(F)cc2)nnc1SCCN1CCCCC1	0.2	-2.6	0.5	-7.4	14.1	5.5
COc1cc(S(=O)(=O)N2CCN(Cc3ccccc3)CC2)ccc1Br	1.5	-4.9	47.5*	-4.1	-8.9	-1.3
COC(=O)c1cc(OC)c(OC)cc1NC(=O)c1ccc(C)o1	4.1	-5.2	-6.0	1.9	0.5	18.5
Fc1ccc2[nH]c3c(N4CCc5ccccc5C4)ncnc3c2c1	14.1	2.1	28.2*	-15.3	41.0*	-16.2
CCOC(=O)C1CCCN(Cc2nc(Cc3cccc(F)c3)no2)C1 (configuration not stated)	1.7	33.1*	-10.1	-7.7	-3.0	16.6
CN1C(=O)/C(=C/c2ccccc2OCc2ccc(F)cc2)N(C)C1=S	-0.8	-10.1	-0.9	-22.5	100.2*	-3.9
Cc1ccn2c(=O)c(NC(=O)COc3ccccc3)c(C)nc2c1	0.4	-0.7	19.6	12.7	-14.6	-3.2
CCOC1=C2CN(S(=O)(=O)c3ccc(C)cc3)[C@H](c3cccc(Cl)c3)C[C@H]2[C@H]2C(=O)N(c3ccccc3)C(=O)[C@H]2C1	3.8	-2.3	10.0	6.5	-1.3	15.1
COc1cccc(-c2c(C(=O)N/N=C(\C)c3cccs3)nnn2-c2nonc2N)c1	5.2	34.4*	-7.1	16.4	-2.2	6.6
O=C(CCCl)N1CCCC2(CCCCC2)C1	0.6	-3.1	0.5	6.6	-10.8	26.1
Cc1ncc(CN2CCCC(CCC(=O)NCc3ccc(F)c(F)c3)C2)s1 (configuration not stated)	-0.5	-13.4	1.1	-3.1	-1.8	7.7
Cc1cc(N2CCN(C(=O)c3[nH]c(C(F)(F)F)nc3-c3ccccc3)CC2)c2ccccc2n1	0.1	-7.8	-17.2	-3.2	-18.0	19.4
CC(C)c1ccc(CNC(=O)C(=O)Nc2nccs2)cc1	-0.1	-5.0	16.3	-5.5	8.5	-11.4
COc1ccc(S(=O)(=O)N2CCC(N3CCN(Cc4ccccc4)CC3)CC2)cc1	-0.1	-13.5	-11.4	-35.1	83.6*	12.4
O=C(NCc1cccc(Cl)c1)c1cc(=O)[nH]c2ccccc12	0.6	-4.2	1.8	0.3	6.6	-10.0
CC(=O)N1CCc2cc(S(=O)(=O)N3CCc4ccccc4C3)ccc21	0.9	-1.7	-8.8	13.9	-6.5	19.8
